Source: PubChem BioAssay AID778 (Sanford-Burnham Center for Chemical Genomics, 2007)
About 20,000 (21%) of roughly 96,000 compounds were called active. Not all results are given here. A number with no mark means an inactive call.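 How the source made its calls: active means CYP2C19 inhibition above a set limit at 5 µM in the primary screen (cut at about 50% in these data); inactive means the rest.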

target: Cytochrome P450 2C19 (Homo sapiens) (UniProt P33261); experiment: blockers of cytochrome P450 2C19 activity – biochemical, luminescence, ADME assay, primary screen (AID 778); settings: CYP2C19 Supersomes, luciferin-H EGE luminescence, 30 min; at 5 µM; stronger effect = higher value;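 further: plate controls were negative control wells for no effect and 2.5 mM tranylcypromine positive control for full effect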
Sequence (P33261 whole entry, looked up): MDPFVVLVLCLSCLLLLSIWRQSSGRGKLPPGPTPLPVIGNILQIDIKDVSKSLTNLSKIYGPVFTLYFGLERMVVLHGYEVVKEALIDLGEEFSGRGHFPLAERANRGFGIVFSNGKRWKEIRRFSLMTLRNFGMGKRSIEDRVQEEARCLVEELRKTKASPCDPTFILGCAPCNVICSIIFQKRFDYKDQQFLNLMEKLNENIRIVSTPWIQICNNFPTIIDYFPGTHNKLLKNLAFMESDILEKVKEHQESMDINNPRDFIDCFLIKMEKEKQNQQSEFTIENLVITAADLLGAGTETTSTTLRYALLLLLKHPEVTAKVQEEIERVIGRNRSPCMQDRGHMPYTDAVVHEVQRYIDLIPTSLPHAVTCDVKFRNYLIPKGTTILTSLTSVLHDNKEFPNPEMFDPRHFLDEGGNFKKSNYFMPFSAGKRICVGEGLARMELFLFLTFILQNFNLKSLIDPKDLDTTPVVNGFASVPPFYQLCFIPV

SMILES | inhibition
Nc1nnc(C2CCCC2)s1 | 8.1%
CC(=O)Nc1ccc(NC(=O)c2sc3nc4c(c(-c5ccc(C)cc5)c3c2N)CCC4)cc1 | -6.7%
CC(=O)Nc1ccc(S(=O)(=O)N2CCN(CCCOc3cc(C)ccc3C)CC2)cc1 | 84.1% (active)
CCCCN1C(=O)/C(=C2/C=CC=CN2C)SC1=S | 30.2%
CC/C(C)=N/Nc1nc2sc3c(c2c(=O)[nH]1)CC(C)(C)OC3 | 36.9%
CSCC[C@H](NC(=O)NCc1cccs1)C(=O)O | -4.9%
COC(=O)c1ccc2c(c1)S(=O)(=O)NC(=NCCCN1CCOCC1)S2 | 6.8%
C#CCN1C(=O)C(O)(CC(=O)c2cc(OC)ccc2OC)c2ccccc21 (centres undefined) | 51.5% (active)
CCCOc1ccc(C2NC(=O)NC(c3ccccc3)=C2C(C)=O)cc1OCC (centres undefined) | 11%
CCCS(=O)(=O)N1CCCC(C(=O)NCc2ccco2)C1 (centres undefined) | -10.8%
O=C(CN1CCN(c2nc(-c3ccccc3)cs2)CC1)NCc1ccc2c(c1)OCO2 | 91.6% (active)
COc1cc(CC(=O)NCc2cccs2)cc(OC)c1OC | 34.5%
O=C1N=C(N2CCCC2)S/C1=C\c1cccc(Br)c1 | 58.2% (active)
COc1ccc(CN2C(=O)CN=C2Nc2ccc(C)cc2C)cc1 | 82.7% (active)
NC(=O)c1c(NC(=O)CSc2nnc(-c3ccco3)n2N)sc2c1CCCC2 | 33.7%
O=c1cc(CSc2ccccn2)nc(N2CCN(c3ccccc3)CC2)[nH]1 | -0.6%
C=CCN(c1ccc(C(N)=O)cc1)S(C)(=O)=O | -3.9%
Clc1ccc2c(c1)C1=C(C(c3ccncc3)O2)C(c2ccc(Br)cc2)n2ncnc2N1 (centres undefined) | 86.1% (active)
O=c1c(F)cn(C2CCCO2)c(=O)n1Cc1ccccc1Cl (centres undefined) | 36.8%
CCOC(=O)c1nnn(-c2nonc2-n2cccc2)c1CN1CCC(C(=O)OCC)CC1 | 98% (active)
CCOC(=O)CCP(=O)(O)C(O)(c1ccccc1)c1ccccc1 | -0.4%
CC1CCc2c(c3ccccc3[nH]c2=O)O1 (centres undefined) | 25.5%
CCC(C)n1[nH]c(=O)cc1N (centres undefined) | 6.5%
O=C(CN1CCSCC1)N/N=C/c1ccc(F)cc1 | 16.6%
CC(C)c1nc(N2CCOCC2)c(C#N)c2c1COC(C)(C)C2 | 55.5% (active)

SMILES | inhibition
O=C(NC1CCC(O)CC1)c1ccc(S(=O)(=O)NCc2ccco2)cc1 (centres undefined) | -9%
N/C(=N\c1nc2ccccc2o1)NC(=O)C(Cc1ccccc1)N1C(=O)c2ccccc2C1=O (centres undefined) | 35.9%
O=P(O)(CP(=O)(c1ccccc1)c1ccccc1)c1ccccc1O | 22.6%
O=P(c1ccc2c(c1)OCCO2)(N1CCOCC1)N1CCOCC1 | 21.2%
Cc1nn(Cc2ccccc2Cl)c(C)c1NC(=O)Cn1nc([N+](=O)[O-])c(Cl)c1C | 0.1%
CCOC(=O)c1[nH]c2ccc(OC)cc2c1NC(=O)CCN1CCN(Cc2ccccc2)CC1 | 32.7%
O=C(CSc1nnnn1C1CCCC1)Nc1ccc2c(c1)OCCO2 | 68.5% (active)
Oc1ccccc1CNc1ncc(Br)cc1Br | 39.4%
COc1ccc(Nc2cc(C)nc(-n3nc(C)cc3C)n2)cc1 | 46%
COc1ccccc1NC(=O)C1=C(C)NC2=C(C(=O)CCC2)C1c1ccc(C)o1 (centres undefined) | 41.9%
O=C1c2oc3ccc(Br)cc3c(=O)c2C(c2cccc(F)c2)N1CCO (centres undefined) | 40.4%
Cc1ccc(NC(=O)CSc2nnc(-c3cnccn3)n2Cc2ccco2)cc1C | 5.5%
Cc1ccc(S(=O)(=O)c2c(N)n(C)c3nc4ccccc4nc23)cc1 | 47.7%
Cc1ccc(S(=O)(=O)N(C)CC(=O)N2CCc3ccccc32)cc1 | 9.1%
Cc1cc(C(C)(C)C)oc1C(=O)N(CC(=O)NC1CCCC1)Cc1ccc(Cl)cc1 | -5.1%
CC12COC3(C(=O)Nc4ccc(Cl)cn4)CC1CCC32C (centres undefined) | 16.5%
Cc1nc2ccc(S(=O)(=O)NCC(=O)NCCN3CCCCC3C)cc2s1 (centres undefined) | 5.2%
COc1cc2[nH]c(=O)n(CCC(=O)NC3CCN(Cc4ccccc4)CC3)c(=O)c2cc1OC | -19%
COc1cccc(N=c2oc3c(C)ncc(CO)c3cc2C(N)=O)c1 | 21.1%
CCOc1ccc(NC(=O)Nc2ccc(N(C)C(C)=O)cc2)cc1 | -7.4%
CCN(CC)c1ccc(C(=O)OCC(=O)c2ccco2)cc1 | 8.1%
Cc1nnc(SCc2cc(=O)[nH]c(N3CCN(Cc4ccccc4)CC3)n2)s1 | 50.4% (active)
Cc1cccc(NC(=O)COc2ccc(Br)cc2C)n1 | 5%
COc1cccc(-c2cc3nc4c(c(N5CCC6(CC5)OCCO6)n3n2)CCCC4)c1 | 24.8%
O=C(Nc1ccccc1)c1nnsc1S(=O)(=O)c1ccc(Cl)cc1 | 19.5%

SMILES | inhibition
Cn1c(=O)n(C)c2cc(C(=O)Nc3ccc4c(c3)OCO4)ccc21 | -13.9%
Cc1cc(N)n2nc(-c3ccc(C(C)(C)C)cc3)cc2n1 | 26.1%
CNC(=S)N1N=C(c2ccccc2)CC1c1ccc(Br)cc1 (centres undefined) | 29.6%
CC(C)C(=O)OCC(=O)Nc1ccc2c(c1)CCC2 | 16.8%
Cc1ccsc1C(C(=O)NC1CCCCC1)N(C(=O)Cc1cccs1)C1CC1 (centres undefined) | -2.9%
CC1Cc2ccccc2N1C(=O)c1cc2sccc2n1Cc1ccccc1 (centres undefined) | 25.4%
COc1c(C)cccc1C(=O)Nc1cc(Cl)ccc1N1CCOCC1 | 20.6%
O=C(Nc1cnccn1)c1cccnc1 | -4.8%
O=C(CSC1=Nc2ccccc2C2=NC(c3ccccc3)C(=O)N12)NCC1CCCO1 (centres undefined) | 29.1%
CCC(C)(C)n1nnnc1C(c1cccs1)N1CCN(Cc2ccccc2)CC1 (centres undefined) | 61.8% (active)
O=C(NCCN1CCN(Cc2ccccc2)CC1)c1cc2c(=O)[nH]c3ccccc3c2s1 | -2.7%
Cc1ccc2nc(NC(=O)C3CCN(S(=O)(=O)c4ccc5c(c4)oc(=O)n5C)CC3)sc2c1 | 6.1%
Cn1c(COc2ccc(Cl)cc2)nc2ccccc2c1=O | 62.8% (active)
COc1ccccc1C1/C(=C(/O)c2ccc(OC(C)C)cc2)C(=O)C(=O)N1c1cc(C)on1 (centres undefined) | -7.6%
CCn1c(Cc2cccs2)nnc1SCC(=O)c1ccc(C)cc1 | 94.1% (active)
CCn1cc(C(=O)NCC2CCCO2)c(=O)c2cc(S(=O)(=O)N3CCCCC3)ccc21 (centres undefined) | 13.6%
N#C/C(=C(/O)COc1cccc2ccccc12)c1nc2ccccc2[nH]1 | 12%
CC1CCCN(C(=O)Cn2c(=O)oc3ccccc32)C1 (centres undefined) | 26.2%
COc1ccc(CCNC(=O)c2ccco2)cc1 | 55.3% (active)
CS(=O)(=O)c1ccc2nc(NC(=O)C3CCCCC3)sc2c1 | -0.8%
Cc1ccc(-c2csc(NC(=O)Cc3cccs3)n2)cc1C | 10%
CCCc1nc(SCC(=O)Nc2ccccc2OC)c2c(=O)n(C)c(=O)n(C)c2n1 | 41%
Cc1ccc(-n2nc3c(c2NC(=O)c2ccc4c(c2)OCO4)CSC3)c(C)c1 | 3.6%
CCOc1ccc(/C(O)=C2/C(=O)C(=O)N(Cc3cccnc3)C2c2ccc(N(C)C)cc2)c(C)c1 (centres undefined) | 3.8%
O=C(Cc1ccc2c(c1)CCCC2)Nc1ccccc1Cl | 27.1%

SMILES | inhibition
CC(Sc1nnc(Cc2ccc([N+](=O)[O-])cc2)o1)C(N)=O (centres undefined) | 16.6%
N#Cc1ccccc1-n1c(N)c(C(=O)N2CCCC2)sc1=S | 17.2%
CC(C)C(NC(=O)c1ccc(Cl)cc1)C(=O)O (centres undefined) | -19.4%
CCN1C(=O)/C(=C\N2CCN(c3cccc(Cl)c3)CC2)SC1=S | 13%
CCOc1ccc(NC(=O)N(CC(C)C)CC(C)C)cc1 | 11.8%
O=C(CCCCn1c(=O)[nH]c2ccccc2c1=O)NCc1ccc2c(c1)OCO2 | 28%
COc1cc(C2C(C(=O)OCCC#N)=C(C)NC3=C2S(=O)(=O)c2ccccc23)cc(OC)c1OC (centres undefined) | 15.8%
Cc1cccc(C(=O)N2CCCN(C(=O)c3cccc(C)c3)CC2)c1 | 90.5% (active)
CCOC(=O)c1c(C)[nH]c(C)c1C(=O)CSc1nc(N)cc(N)n1 | 17.6%
Cc1nc2c(-c3ccc(F)cc3)c(C)nn2c(C)c1CCC(=O)N1CCN(c2ccccn2)CC1 | 54.1% (active)
COCCNCCOCCOc1cccc(OC)c1 | 10.2%
O=C(CCCOc1ccccc1)Nc1cccc(C(=O)O)c1 | 1.2%
COCCNC(=O)CN(C(=O)CCC(=O)Nc1cc(C)on1)c1ccc(C)cc1C | 11.8%
N#Cc1cc([N+](=O)[O-])ccc1Oc1cccc(/C=N/NC(=O)c2ccc(Cl)cc2)c1 | 41.8%
COCCCN1C(=O)c2ccc(C(=O)Nc3ccc(OC)cc3OC)cc2C1=O | 61.8% (active)
CCCCc1nnc(NC(=O)CS(=O)(=O)Cc2ccccc2)s1 | 8%
COc1ccc(-n2c(C)cc(C(=O)CSc3nnc(-c4cccs4)o3)c2C)cc1 | 83.2% (active)
Nc1c(-c2ccc(F)cc2)cnc2ncnn12 | -14%
COc1cc(Cl)c(S(=O)(=O)N2CCN(Cc3ccc4c(c3)OCO4)CC2)cc1Cl | 36.2%
Cc1ccc2nc(S(=O)(=O)O)[nH]c2c1 | -14.4%
CSc1ccc(C#N)cc1NC(=O)c1ccc(Cl)cc1 | 3%
CCOC(=O)N1CCN(S(=O)(=O)c2cc(Br)cc3c2N(C(=O)C2CC2)CC3)CC1 | 30.1%
O=C(CNC(=O)OCc1ccccc1)Oc1cc2oc(=O)cc(-c3ccccc3)c2cc1Cl | 27.8%
Cc1ccc2[nH]c3c(c2c1)CN(C(=O)CN1CCN(c2ccccc2)CC1)CC3 | 29.5%
